Test [1] in a line: qHTS assay to identify small molecule agonists of the peroxisome proliferator-activated receptor delta (PPARd) signaling pathway - cell viability counter screen (AID 743211; active means well fitted curve in the direction sought with a large enough effect in the repeat runs; an effect the other way counts as inactive or inconclusive; further: nearly all actives have a fitted effect of over 55% in size). A digest of the protocol: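 Read-out: CellTiter-Glo luminescence, 30 min RT, measured in the same wells as the beta-lactamase reporter. Cells: GeneBLAzer PPAR delta UAS-bla HEK293H, 3000 cells/well, compound exposure 17 h at 37C.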
(Quantitative high-throughput screening tests each substance at several concentrations.)

Test [2] addresses Peroxisome proliferator-activated receptor delta (Homo sapiens) (UniProt Q03181). Briefly: qHTS assay to identify small molecule agonists of the peroxisome proliferator-activated receptor delta (PPARd) signaling pathway (AID 743212). A digest of the protocol:
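Tox21 library screened in GeneBLAzer PPARd UAS-bla HEK293H cells. After compound treatment at 37 C, a FRET-based beta-lactamase substrate was applied for 2 h and fluorescence recorded.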

Test [3] is described as follows: qHTS assay to identify small molecule antagonists of the peroxisome proliferator-activated receptor delta (PPARd) signaling pathway - cell viability counter screen (AID 743213; active means well fitted curve in the direction sought with a large enough effect in the repeat runs; an effect the other way counts as inactive or inconclusive; further: nearly all actives have a fitted effect of over 50% in size). A digest of the protocol: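 CellTiter-Glo was added to PPARd-bla HEK293H wells following 17 h compound treatment in the presence of 300 nM L165041. Luminescence was recorded after 30 min at room temperature.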

The target in test [4] is Bile acid receptor (Homo sapiens) (UniProt Q96RI1). The test can be described thus: qHTS assay to identify small molecule antagonists of the farnesoid-X-receptor (FXR) signaling pathway (AID 743217; active means well fitted inhibition curve with a large enough effect in the signal ratio in the repeat runs, not every such curve was filed as active; the % refers to the signal ratio). Summed up: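 Test compounds are pin-transferred onto FXR-bla HEK 293T cells, then chenodeoxycholic acid is added at 50 uM final. After 16 h at 37 °C, LiveBLAzer B/G substrate is applied for 2 h at room temperature and fluorescence read.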
Bile acid receptor (Homo sapiens), sequence (Q96RI1 whole entry, looked up): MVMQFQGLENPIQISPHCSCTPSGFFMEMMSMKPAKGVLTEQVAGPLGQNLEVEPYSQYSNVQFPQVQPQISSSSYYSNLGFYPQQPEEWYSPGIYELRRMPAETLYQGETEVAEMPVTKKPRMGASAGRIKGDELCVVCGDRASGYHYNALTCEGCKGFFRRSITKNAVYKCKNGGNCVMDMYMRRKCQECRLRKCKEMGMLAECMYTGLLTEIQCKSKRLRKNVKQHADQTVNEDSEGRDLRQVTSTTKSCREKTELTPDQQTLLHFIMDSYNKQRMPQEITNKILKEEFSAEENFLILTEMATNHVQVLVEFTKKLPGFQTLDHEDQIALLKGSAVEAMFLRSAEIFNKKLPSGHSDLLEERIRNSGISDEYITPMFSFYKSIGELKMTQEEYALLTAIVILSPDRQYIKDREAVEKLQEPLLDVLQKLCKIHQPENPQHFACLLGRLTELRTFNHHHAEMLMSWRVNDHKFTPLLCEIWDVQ

The nature of test [5]: qHTS assay to identify small molecule agonists of the farnesoid-X-receptor (FXR) signaling pathway - cell viability counter screen (AID 743218; active means well fitted curve in the direction sought with a large enough effect in the repeat runs; an effect the other way counts as inactive or inconclusive; further: nearly all actives have a fitted effect of over 45% in size). A digest of the protocol:
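Quantitative HTS counter screen measuring ATP-based viability via CellTiter-Glo luminescence in HEK 293T cells carrying a UAS-driven beta-lactamase reporter, after 16 h compound exposure at 37 C.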

Test [6] has as its target Bile acid receptor (Homo sapiens) (UniProt Q96RI1). Briefly: qHTS assay to identify small molecule agonists of the farnesoid-X-receptor (FXR) signaling pathway (AID 743220; active means well fitted activation curve with a large enough effect in the signal ratio in the repeat runs, not every such curve was filed as active; the % refers to the signal ratio). A digest of the protocol:
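FXR-UAS-bla HEK 293T cells carrying a UAS-driven beta-lactamase reporter were plated for 5 h at 37C/5% CO2, then exposed to DMSO-dissolved Tox21 10K compounds for 16 h at 37C. A LiveBLAzer B/G FRET substrate was loaded for 2 h at room temperature before fluorescence reading.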

Test [7] can be described thus: qHTS assay to identify small molecule antagonists of the farnesoid-X-receptor (FXR) signaling pathway - cell viability counter screen (AID 743221; active means well fitted cell-killing curve with a large enough effect in the repeat runs, not every such curve was filed as active; further: nearly all actives have a fitted effect of over 50% in size). Summed up:
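HEK 293T FXR-bla cells, 5 h pre-incubation; compound + CDCA 50 uM final, 16 h, 37 C; beta-lactamase FRET read first, then CellTiter-Glo luminescence, 30 min RT.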

The target of test [8] is Vitamin D3 receptor (Homo sapiens) (UniProt P11473). Briefly: qHTS assay to identify small molecule agonists of the vitamin D receptor (VDR) signaling pathway (AID 743222). A digest of the protocol:
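Tox21 cell reporter format: VDR-bla line, 16 h compound exposure in 5% CO2 at 37C, then fluorescence intensity after 2 h with LiveBLAzer B/G FRET substrate.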

Test [9] shares this target. The test can be described thus: qHTS assay to identify small molecule antagonists of the vitamin D receptor (VDR) signaling pathway (AID 743223; active means well fitted inhibition curve with a large enough effect in the signal ratio in the repeat runs, not every such curve was filed as active; the % refers to the signal ratio). Summed up:
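Beta-lactamase reporter read-out: FRET substrate fluorescence after 2 h at room temperature, following 16 h exposure of VDR-bla cells to test compound plus 3 nM (final) 1alpha,25-dihydroxyvitamin D3 agonist at 37C.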

Test [10] can be described thus: qHTS assay to identify small molecule agonists of the vitamin D receptor (VDR) signaling pathway - cell viability counter screen (AID 743224; active means well fitted curve in the direction sought with a large enough effect in the repeat runs; an effect the other way counts as inactive or inconclusive; further: series mostly up to about 63 µM; nearly all actives have a fitted effect of over 50% in size). Summed up:
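CellTiter-Glo viability readout on VDR-bla cells, measured after 16 h of compound treatment at 37C in the same wells.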

Test [11] is described as follows: qHTS assay to identify small molecule antagonists of the vitamin D receptor (VDR) signaling pathway - cell viability counter screen (AID 743225; active means well fitted curve in the direction sought with a large enough effect in the repeat runs; an effect the other way counts as inactive or inconclusive; further: nearly all actives have a fitted effect of over 50% in size). A digest of the protocol: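 Viability counter screen run in the same wells as the beta-lactamase reporter assay: HEK 293T VDR-UAS-bla cells, 16 h compound exposure at 37C with 3 nM (final) 1-alpha,25-dihydroxyvitamin D3. CellTiter-Glo luminescence, 30 min, room temperature.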

Test [12] can be described thus: qHTS assay to identify small molecule agonists of the NFkB signaling pathway - cell viability counter screen (AID 1159515). Further: series mostly up to about 61 µM; nearly all actives have a fitted effect of over 55% in size. Summed up: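 Tox21 library compounds were tested for cytotoxicity against NFkB-bla ME-180 cells during a 5 hr exposure at 37 C. CellTiter-Glo luminescence served as the viability read-out.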
Test [13] in a line: qHTS assay to identify small molecule agonists of the endoplasmic reticulum stress response signaling pathway (AID 1159516; active means well fitted activation curve with a large enough effect in the signal ratio in the repeat runs, not every such curve was filed as active; the % refers to the signal ratio). A digest of the protocol:
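Fluorescence at 460 and 530 nm (405 nm excitation) reports beta-lactamase from an ER stress response element in HeLa cells treated 5 hr at 37 C.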

A short description of test [14]: qHTS assay to identify small molecule agonists of the endoplasmic reticulum stress response signaling pathway - cell viability counter screen (AID 1159517). Summed up:
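In parallel with the ESRE reporter read, cytotoxicity was scored by CellTiter-Glo luminescence (30 min, room temperature) on HeLa ESRE-bla cells dosed for 5 hr.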

Test [15] is described as follows: qHTS assay to identify small molecule antagonists of the retinoid-related orphan receptor gamma (ROR-gamma) signaling pathway - cell viability counter screen (AID 1159520; active means well fitted curve in the direction sought with a large enough effect in the repeat runs; an effect the other way counts as inactive or inconclusive; further: nearly all actives have a fitted effect of over 50% in size). A digest of the protocol: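 Tet-on ROR gamma CHO cells were given compounds for 2 hr, then doxycycline hyclate at 1 uM final, and incubated 16 hr at 37 C. Viability was measured as ATP content by CellTiter-Glo luminescence.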

The target of test [16] is Nuclear receptor ROR-gamma (Homo sapiens) (UniProt P51449). Briefly: qHTS assay to identify small molecule antagonists of the retinoid-related orphan receptor gamma (ROR-gamma) signaling pathway (AID 1159521; active means well fitted curve in the direction sought with a large enough effect in the repeat runs; an effect the other way counts as inactive or inconclusive). A digest of the protocol: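 Luminescence readout (ONE-Glo, 30 min RT) after 16 h doxycycline induction; loss of signal scored as antagonism. CHO cells with TET-inducible RORγ and RORE-LUC reporter; compounds added 2 h before 1 uM final doxycycline.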

Test [17] can be described thus: qHTS assay to identify small molecule agonists of the AP-1 signaling pathway - cell viability counter screen (AID 1159525). Further: nearly all actives have a fitted effect of over 55% in size. A digest of the protocol: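 Same-well cytotoxicity counter screen of the Tox21 10K library in ME-180 cells. The readout is ATP-dependent luminescence after 5 h compound treatment. Data are normalised to DMSO and tetra n-octyl ammonium bromide controls.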

Test [18] in a line: qHTS assay to identify small molecule agonists of the AP-1 signaling pathway (AID 1159526). Further: potency means the concentration at half of the fitted maximal effect.
The target in test [19] is Peroxisome proliferator-activated receptor delta (Homo sapiens) (UniProt Q03181). The test can be described thus: qHTS assay to identify small molecule antagonists of the peroxisome proliferator-activated receptor delta (PPARd) signaling pathway (AID 743215; active means well fitted inhibition curve with a large enough effect in the signal ratio in the repeat runs, not every such curve was filed as active; the % refers to the signal ratio;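 further: cells stimulated with agonist L165041 at 300 nM final during compound exposure; series mostly up to about 62 µM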). Summed up: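 Here, a reporter line (HEK293H, beta-lactamase under a UAS) measures PPARd signaling. Compounds are tested against agonist L165041 at 300 nM final concentration over 17 h at 37 C, with fluorescence read after substrate.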
Peroxisome proliferator-activated receptor delta (Homo sapiens), sequence (Q03181 whole entry, looked up): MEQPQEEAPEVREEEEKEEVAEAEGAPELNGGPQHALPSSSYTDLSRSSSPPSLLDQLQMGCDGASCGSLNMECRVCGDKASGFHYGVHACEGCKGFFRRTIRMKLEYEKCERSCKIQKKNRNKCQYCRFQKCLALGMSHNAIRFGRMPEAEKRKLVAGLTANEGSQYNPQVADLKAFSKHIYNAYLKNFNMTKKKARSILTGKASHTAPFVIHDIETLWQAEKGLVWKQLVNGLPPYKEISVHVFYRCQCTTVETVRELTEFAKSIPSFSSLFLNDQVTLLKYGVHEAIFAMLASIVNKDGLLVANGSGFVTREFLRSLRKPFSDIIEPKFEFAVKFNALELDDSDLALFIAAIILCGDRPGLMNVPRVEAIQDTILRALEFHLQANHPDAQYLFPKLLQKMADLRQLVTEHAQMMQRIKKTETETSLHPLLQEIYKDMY

The target of test [20] is Retinoic acid receptor RXR-alpha (Homo sapiens) (UniProt P19793). Briefly: qHTS assay to identify small molecule agonists of the RXR signaling pathway (AID 1159527). Further: nearly all actives have a fitted effect of over 35% in size. A digest of the protocol:
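Agonist mode; 9-cis retinoic acid positive control. HEK 293T UAS-bla reporter cells, 2% charcoal-stripped FBS, 16 hr compound exposure at 37 C/5% CO2. LiveBLAzer B/G FRET substrate 2 hr RT; ex 405, em 460/530 nm.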

Inconclusive results are not listed. Activity calls are given as the source filed them. Unless noted, the call rests on the fitted dose curve.

Vitamin D3 receptor (Homo sapiens), sequence (P11473 whole entry, looked up): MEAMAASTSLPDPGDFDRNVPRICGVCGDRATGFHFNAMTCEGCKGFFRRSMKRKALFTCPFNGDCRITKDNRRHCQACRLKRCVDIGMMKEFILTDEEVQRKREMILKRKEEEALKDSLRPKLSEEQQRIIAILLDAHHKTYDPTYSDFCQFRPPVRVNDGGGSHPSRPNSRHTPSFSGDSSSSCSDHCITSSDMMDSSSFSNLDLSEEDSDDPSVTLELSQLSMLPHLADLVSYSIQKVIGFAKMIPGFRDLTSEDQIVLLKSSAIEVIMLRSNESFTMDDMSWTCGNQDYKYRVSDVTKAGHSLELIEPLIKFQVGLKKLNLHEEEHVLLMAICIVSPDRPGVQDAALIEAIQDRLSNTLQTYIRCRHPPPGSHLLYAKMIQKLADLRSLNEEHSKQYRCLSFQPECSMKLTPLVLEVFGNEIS
Retinoic acid receptor RXR-alpha (Homo sapiens), sequence (P19793 whole entry, looked up): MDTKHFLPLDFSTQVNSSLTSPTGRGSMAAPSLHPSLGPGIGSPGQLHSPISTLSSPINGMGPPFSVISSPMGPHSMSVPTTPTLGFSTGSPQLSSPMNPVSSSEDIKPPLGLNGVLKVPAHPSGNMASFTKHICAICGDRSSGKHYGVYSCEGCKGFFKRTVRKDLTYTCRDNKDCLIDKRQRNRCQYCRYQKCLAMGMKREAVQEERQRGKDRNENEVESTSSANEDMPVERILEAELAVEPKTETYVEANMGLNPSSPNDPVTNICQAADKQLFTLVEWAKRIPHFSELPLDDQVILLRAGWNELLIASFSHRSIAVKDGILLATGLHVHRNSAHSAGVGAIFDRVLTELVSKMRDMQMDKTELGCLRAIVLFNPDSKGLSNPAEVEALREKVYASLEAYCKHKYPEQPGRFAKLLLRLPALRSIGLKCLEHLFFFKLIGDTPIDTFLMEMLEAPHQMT

Consider `O=CNc1ccccc1`, for which the Potency result in test [1], in test [3], in [5], in test [7], in [9] and in [10] was “inactive” in each case. Further, the Potency entry in test [11], in test [12], in test [13], in [15], in test [16] and in test [17] was “inactive” in each case. The Potency result in [18] is “inactive”. Further, the result in test [2], in test [4], in test [6], in test [8] and in [14] was inactive.
On to `CCOc1ccc2[nH]cc(C(=O)NCc3ccccc3)c(=O)c2n1`, for which the Potency entry in [1], in test [3], in test [7], in test [10], in test [12] and in test [13] was “inactive” each time. Also, the Potency entry in test [15], in test [16], in [17] and in test [18] was “inactive” in each case. In addition, the call in [2], in [19], in test [4], in test [6], in [8] and in test [14] was inactive.
For the compound `CNCC[C@@H](Oc1ccccc1C)c1ccccc1`, the Potency result in test [3], in test [5], in test [7], in test [9], in test [11] and in test [12] was “inactive” in each case. Moreover, the Potency entry in [13], in [15], in test [16], in test [17] and in test [20] was “inactive” each time. Besides, the result in test [19], in test [8] and in [14] was inactive. For the same compound, the Potency in test [18] is 21.3 µM (active).
Consider `CN(C)CCCNCCCN`, for which the Potency result in test [1], in test [3], in test [5], in [7], in test [9] and in test [10] was “inactive” in each case. For the same compound, the Potency result in [11], in [12], in test [13], in test [15], in [16] and in test [17] was “inactive” each time. Besides, the Potency entry in test [18] was “inactive”. For the same compound, the outcome in test [2], in [4], in test [6], in [8] and in [14] was inactive.
In the case of `Cc1cc(NC(=O)C(=O)O)cc(C)c1Oc1ccc(O)c2c1CCC2`, the Potency result in test [1], in test [3], in [5], in test [7], in test [10] and in test [11] was “inactive” in each case. The Potency result in [12], in test [13], in [15], in test [16], in [17] and in test [18] was “inactive” throughout. The result in test [2], in test [4], in test [6], in [8] and in test [14] was inactive.
For the compound `CCCCOCCOCCOCCOCCO`, the Potency result in [1], in test [3], in test [10], in test [12], in test [13] and in test [15] was “inactive” each time. In addition, the Potency result in test [16], in test [17] and in test [18] was “inactive” in each case. The call in [2], in [19], in [8] and in [14] was inactive.
With `CC(=O)OC/C=C/c1ccccc1`, the Potency result in test [1], in test [3], in [7], in test [9], in [10] and in [12] was “inactive” each time. Moreover, the Potency entry in [13], in [15], in [16], in test [17], in test [18] and in test [20] was “inactive” throughout. Also, the compound was classed as inactive in test [2], in [19], in test [4], in test [6], in test [8] and in [14].
For `Cc1cccc(Oc2ccccc2)c1`, the Potency entry in test [1], in test [3], in test [5], in test [7], in test [9] and in test [11] was “inactive” throughout. The Potency result in [12], in test [13], in test [15], in [16], in [17] and in test [18] was “inactive” throughout. Besides, the compound was called inactive in test [2], in test [8] and in [14].
